# Source: PubChem BioAssay (NCATS)
# Results filed as inconclusive are left out. Calls of active or inactive are those of the source. Unless noted, calls follow the shape of the dose curve; as a rule, active = well fitted cell-killing curve with a large enough effect; inconclusive = small, poorly fitted or top-dose-only effect, or effect the other way; inactive = no such curve, though single readings can be large or run the other way.
# Key:
# [1] = Quantitative High-Throughput drug screen in 47 multiple myeloma cell lines against the NCATS MIPE library collection: VP6_DJ cell viability assay (AID 1919867); also: nearly all actives have a fitted effect of over 40% in size
# In short: (§1)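 MIPE 4.0 approved/investigational drugs; 500 cells/well; 48 h 37 °C humidified 5% CO2; CTG luminescence readout; DMSO = 100%, media = 0% viability.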
# [2] = Quantitative High-Throughput drug screen in 47 multiple myeloma cell lines against the NCATS MIPE library collection: PE2_PLB cell viability assay (AID 1919869); also: nearly all actives have a fitted effect of over 35% in size
# In short: as §1
# [3] = Quantitative High-Throughput drug screen in 47 multiple myeloma cell lines against the NCATS MIPE library collection: RPMI8226_ATCC cell viability assay (AID 1919871); also: nearly all actives have a fitted effect of over 30% in size
# In short: as §1
# [4] = Quantitative High-Throughput drug screen in 47 multiple myeloma cell lines against the NCATS MIPE library collection: KMS11_JCRBsus cell viability assay (AID 1919873); also: nearly all actives have a fitted effect of over 50% in size
# In short: as §1
# [5] = Quantitative High-Throughput drug screen in 47 multiple myeloma cell lines against the NCATS MIPE library collection: KMS28BM_JCRB cell viability assay (AID 1919874); also: nearly all actives have a fitted effect of over 35% in size
# In short: as §1
# [6] = qHTS for identification of novel therapeutic agents for treatment of microphthalmiaassociated transcription factor (MiT) renal cell carcinoma (RCC) (AID 1963991; calls by dose curve); conditions: CellTiter-Glo, 48 h; for z-score: stronger effect = lower value; for Potency: active = Z-AUC below -0.8 in all three lines
# In short: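 Curves over 11 concentrations were fitted to CellTiter-Glo luminescence, scaled between empty wells (0%) and DMSO (100%) viability. Cells were UOK109, UOK124 and UOK145 TFE3-fusion RCC lines at 500/well, exposed 48 hours at 37 C.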
# [7] = Quantitative High-Throughput drug screen in 47 multiple myeloma cell lines against the NCATS MIPE library collection: PCM6_Riken cell viability assay (AID 1919870); also: nearly all actives have a fitted effect of over 30% in size
# In short: as §1
# [8] = Quantitative High-Throughput drug screen in 47 multiple myeloma cell lines against the NCATS MIPE library collection: OPM2_DSMZ cell viability assay (AID 1919872); also: nearly all actives have a fitted effect of over 30% in size
# In short: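 Primary qHTS used for cherry-picking: cells at 500/well, library compounds for 48 h (37C, 5% CO2), luminescent ATP assay.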
# [9] = qHTS drug screen for cell cycle checkpoint inhibitors in PARPi-resistant BRCA-mutant ovarian cancer cell lines. (AID 1963452; calls by dose curve); conditions: PEO1/OlaR viability, CellTiter-Glo luminescence, 96 h; for Z-AUC: stronger effect = lower value
# In short: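 PEO1, PEO4 and PEO1/OlaR ovarian cancer cells, 600 per well, exposed 96 h at 37C to a dilution series. Viability read by CellTiter-Glo luminescence, normalized to DMSO and empty wells; activity summarized as Z-AUC.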
# [10] = Quantitative High-Throughput drug screen in 47 multiple myeloma cell lines against the NCATS MIPE library collection: UTMC2_PLB cell viability assay (AID 1919868); conditions: CellTiter-Glo ATP luminescence, 48 h; viability (% of DMSO control): at 45.8 µM (top of the series); also: nearly all actives have a fitted effect of over 55% in size;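 as to viability (% of DMSO control): 100% = DMSO-only wells and 0% = media-only wells without cells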
# In short: as §1
# [11] = TFE3-RCC UOK109 viability, measured here: UOK109 Z-AUC
# [12] = TFE3-RCC viability, measured here: UOK124 Z-AUC
# [13] = TFE3-RCC viability, measured here: UOK145 Z-AUC
# [14] = measured here: PEO1 parental Z-AUC
# Potency is read from the fitted curve at half-maximal effect.
compound,measurement,setting,value
CCC(=O)O[C@]1(C(=O)CO)CC[C@H]2[C@@H]3CCC4=CC(=O)CC[C@]4(C)[C@@H]3CC[C@@]21C,Potency,[1],10.5 µM (active)
same,Potency,[2],inactive
same,Potency,[3],inactive
same,Potency,[4],0.209 µM (active)
same,Potency,[5],inactive
same,z-score,[6]; [11],1.05
same,z-score,[6]; [12],0.404
same,z-score,[6]; [13],0.464
CN1CCN(CCOc2cc(OC3CCOCC3)c3c(Nc4c(Cl)ccc5c4OCO5)ncnc3c2)CC1,Potency,[1],4.18 µM (active)
same,Potency,[2],23.5 µM (active)
same,Potency,[7],9.35 µM (active)
same,Potency,[8],inactive
same,Potency,[4],23.5 µM (active)
same,Z-AUC,[9],0.642 (inactive)
same,Z-AUC,[9]; [14],0.934
same,Z-AUC,[9]; measured here: PEO4 Z-AUC,1.23
c1cc(-c2sc(-c3ccncc3)c(-c3ccncc3)c2-c2ccncc2)ccn1,Potency,[1],9.35 µM (active)
same,Potency,[2],14.8 µM (active)
same,Potency,[3],inactive
same,Potency,[8],inactive
same,Potency,[4],inactive
same,Potency,[5],inactive
same,Z-AUC,[9],1.76 (inactive)
same,Z-AUC,[9]; [14],1.54
same,Z-AUC,[9]; measured here: PEO4 Z-AUC,1.03
Clc1ccc(COC(Cn2ccnc2)c2ccc(Cl)cc2Cl)cc1 (centres undefined),Potency,[1],20.9 µM (active)
same,Potency,[7],20.9 µM (active)
same,Potency,[8],inactive
same,Z-AUC,[9],0.343 (inactive)
same,Z-AUC,[9]; [14],0.179
same,Z-AUC,[9]; measured here: PEO4 Z-AUC,0.161
CCn1c(C(=O)N(C2CC2)C2CC2)cc2c3c(ncn3C)c(Nc3cc(C)n(C)n3)nc21,Potency,[1],29.6 µM (active)
same,Potency,[2],16.6 µM (active)
same,Potency,[5],inactive
same,Z-AUC,[9],0.749 (inactive)
same,Z-AUC,[9]; [14],1.24
same,Z-AUC,[9]; measured here: PEO4 Z-AUC,1.3
NC1=N[C@@]2(c3cc(NC(=O)c4ccc(F)cn4)ccc3F)COC[C@@H]2CS1,Potency,[1],13.2 µM (active)
same,Potency,[2],23.5 µM (active)
same,Potency,[7],11.8 µM (active)
same,Potency,[3],inactive
same,Potency,[4],23.5 µM (active)
same,Potency,[5],18.7 µM (active)
CC(C)(C)Cn1c(N)nc2ccc(-c3[nH]c(C(C)(C)C)nc3-c3ccc(F)cc3)nc21,Potency,[1],16.6 µM (active)
same,Potency,[2],20.9 µM (active)
same,Potency,[4],inactive
same,Z-AUC,[9],-0.716 (inactive)
same,Z-AUC,[9]; [14],-1.14
same,Z-AUC,[9]; measured here: PEO4 Z-AUC,-1.15
NC(=O)c1cccc(-c2cc(Nc3ccc(OC(F)(F)F)cc3)ncn2)c1,Potency,[1],14.8 µM (active)
same,Potency,[2],18.7 µM (active)
same,Potency,[3],inactive
same,Potency,[8],16.6 µM (active)
same,Potency,[4],29.6 µM (active)
same,Z-AUC,[9],1.26 (inactive)
same,Z-AUC,[9]; [14],0.548
same,Z-AUC,[9]; measured here: PEO4 Z-AUC,0.648
O=c1cc(N2CCOCC2)oc2c(-c3cccc4c3sc3ccccc34)cccc12,Potency,[1],3.72 µM (active)
same,Potency,[2],9.35 µM (active)
same,Potency,[7],8.33 µM (active)
same,Potency,[5],3.72 µM (active)
same,Z-AUC,[9],0.27 (inactive)
same,Z-AUC,[9]; [14],0.135
same,Z-AUC,[9]; measured here: PEO4 Z-AUC,0.0636
CN(C)Cc1ccc(-c2nc3cccc4c3n2CCNC4=O)cc1,Potency,[1],14.8 µM (active)
same,Potency,[2],20.9 µM (active)
same,Potency,[7],14.8 µM (active)
same,Potency,[4],26.4 µM (active)
same,Z-AUC,[9],0.426 (inactive)
same,Z-AUC,[9]; [14],0.483
same,Z-AUC,[9]; measured here: PEO4 Z-AUC,0.475
Cc1nnc(C(C)C)n1C1C[C@H]2CC[C@@H](C1)N2CC[C@H](NC(=O)C1CCC(F)(F)CC1)c1ccccc1 (some centres undefined),Potency,[1],23.5 µM (active)
same,Potency,[3],inactive
same,Potency,[8],inactive
same,Potency,[4],inactive
same,Potency,[5],inactive
CC[C@H]1OC(=O)[C@H](C)C(=O)[C@H](C)[C@@H](O[C@H]2O[C@H](C)C[C@H](N(C)C)[C@@H]2O)[C@](C)(OC)C[C@@H](C)C(=O)[C@H](C)[C@H]2N(CCCCn3cnc(-c4cccnc4)c3)C(=O)O[C@]12C,Potency,[1],11.8 µM (active)
same,Potency,[3],18.7 µM (active)
same,Potency,[4],16.6 µM (active)
same,Potency,[5],inactive
Cn1c(N2CCCCS2(=O)=O)nc(C(=O)NCc2ccc(F)cc2)c(O)c1=O,viability (% of DMSO control),[10],149% (active)
same,Potency,[2],inactive
same,Potency,[7],inactive
same,Potency,[3],inactive
same,Potency,[8],inactive
CCNc1cc(NC2CCC(O)CC2)nc(Nc2ccc3c(ccn3Cc3ccccc3)c2)n1 (centres undefined),Potency,[10],37.2 µM (active)
same,Potency,[2],23.5 µM (active)
same,Potency,[7],20.9 µM (active)
same,Potency,[4],20.9 µM (active)
same,Z-AUC,[9],0.474 (inactive)
same,Z-AUC,[9]; [14],0.235
same,Z-AUC,[9]; measured here: PEO4 Z-AUC,0.72
NC(=O)NN=Cc1ccc([N+](=O)[O-])o1,Potency,[1],14.8 µM (active)
same,Potency,[3],inactive
same,Potency,[8],inactive
same,Potency,[4],inactive
same,Potency,[5],inactive
CC(C)C[C@H](CC(=O)O)C(=O)N[C@@H](Cc1c[nH]c2ccccc12)C(=O)N[C@@H](C)c1ccccc1,Potency,[10],inactive
same,Potency,[2],inactive
same,Potency,[7],inactive
same,Potency,[8],inactive
same,Potency,[4],inactive
same,Z-AUC,[9],1.58 (inactive)
same,Z-AUC,[9]; [14],1.54
same,Z-AUC,[9]; measured here: PEO4 Z-AUC,1.63
CC(C)n1nc(-c2ccc3oc(N)nc3c2)c2c(N)ncnc21,Potency,[1],0.001 µM (active)
same,Potency,[7],0.0662 µM (active)
same,Potency,[9],0.871 µM (active)
same,Z-AUC,[9]; [14],-1.21
same,Z-AUC,[9]; measured here: PEO4 Z-AUC,-1.54
same,Potency,[6]; TFE3-RCC UOK109 viability,0.0372 µM (active)
same,z-score,[6]; [11],-2.39
same,z-score,[6]; [12],-2.58
same,z-score,[6]; [13],-3.7
Cc1nc(N)sc1-c1ccnc(Nc2ccc(N3CCOCC3)cc2)n1,Potency,[10],0.59 µM (active)
same,Potency,[2],3.32 µM (active)
same,Potency,[7],6.62 µM (active)
same,Potency,[3],11.8 µM (active)
same,Potency,[8],11.8 µM (active)
same,Potency,[4],7.43 µM (active)
same,Potency,[5],16.6 µM (active)
same,Z-AUC,[9],-0.158 (inactive)
same,Z-AUC,[9]; [14],-0.029
same,Z-AUC,[9]; measured here: PEO4 Z-AUC,-0.545
O=c1c(-c2ccc(O)cc2)coc2cc(O)ccc12,Potency,[10],inactive
same,Potency,[2],inactive
same,Potency,[7],inactive
same,Potency,[8],inactive
same,Potency,[4],inactive
same,Potency,[5],inactive
same,Z-AUC,[9],1.12 (inactive)
same,Z-AUC,[9]; [14],1.51
same,Z-AUC,[9]; measured here: PEO4 Z-AUC,1.78
same,z-score,[6]; [11],0.875
same,z-score,[6]; [12],0.542
same,z-score,[6]; [13],0.636
COc1cc2nc(-c3ccc(N4CCN(C)CC4)cc3)nc(NCCN3CCOCC3)c2cc1OC,Potency,[10],0.935 µM (active)
same,Potency,[2],0.148 µM (active)
same,Potency,[7],0.166 µM (active)
same,Potency,[3],0.0833 µM (active)
same,Potency,[8],3.32 µM (active)
same,Potency,[4],0.0935 µM (active)
same,Potency,[5],0.105 µM (active)
same,Potency,[6]; TFE3-RCC UOK109 viability,1.18 µM (active)
same,z-score,[6]; [11],-1.15
same,z-score,[6]; [12],-1.85
same,z-score,[6]; [13],-1.4
Cc1ccc(/C=N/NC(=O)c2ccccc2Oc2ccccc2)o1,Potency,[1],inactive
same,Potency,[8],20.9 µM (active)
same,Potency,[4],9.35 µM (active)
COc1ccc(-n2c(C)c([N+](=O)[O-])c3ccc(O)cc32)cc1,Potency,[10],inactive
same,Potency,[2],4.69 µM (active)
same,Potency,[3],inactive
same,Potency,[8],inactive
same,Z-AUC,[9],-0.721 (inactive)
same,Z-AUC,[9]; [14],-0.631
same,Z-AUC,[9]; measured here: PEO4 Z-AUC,-0.862
same,z-score,[6]; [11],0.538
same,z-score,[6]; [12],0.575
same,z-score,[6]; [13],0.643
COc1cc2ncnc(Nc3ccc(F)c(Cl)c3)c2cc1OCCCN1CCOCC1,Potency,[10],17.1 µM (active)
same,Potency,[2],13.6 µM (active)
same,Potency,[7],6.05 µM (active)
same,Potency,[3],42.9 µM (active)
same,Potency,[8],54 µM (active)
same,Potency,[4],21.5 µM (active)
same,Z-AUC,[9],0.988 (inactive)
same,Z-AUC,[9]; [14],0.863
same,Z-AUC,[9]; measured here: PEO4 Z-AUC,0.585
CO[C@H]1C[C@@H]2CC[C@@H](C)[C@@](O)(O2)C(=O)C(=O)N2CCCC[C@@H]2C(=O)O[C@H]([C@H](C)C[C@@H]2CC[C@H](OCCO)[C@H](OC)C2)CC(=O)[C@H](C)C=C(C)[C@@H](O)[C@@H](OC)C(=O)[C@H](C)C[C@H](C)C=CC=CC=C1C,Potency,[10],0.235 µM (active)
same,Potency,[2],1.48 µM (active)
CN(C[C@@H]1COCCO1)S(=O)(=O)Nc1ccc2ccc3ncc(-c4cnn(C)c4)cc3c(=O)c2c1,Potency,[10],3.32 µM (active)
same,Potency,[2],1.48 µM (active)
same,Potency,[7],1.05 µM (active)
same,Potency,[3],16.6 µM (active)
same,Potency,[4],4.18 µM (active)
same,Z-AUC,[9],-0.656 (inactive)
same,Z-AUC,[9]; [14],-0.332
same,Z-AUC,[9]; measured here: PEO4 Z-AUC,-0.0714
N#Cc1ccc(NC(=O)Nc2ccccc2Br)c2n[nH]nc12,Potency,[1],10.5 µM (active)
same,Potency,[8],inactive
same,Z-AUC,[9],1.45 (inactive)
same,Z-AUC,[9]; [14],0.952
same,Z-AUC,[9]; measured here: PEO4 Z-AUC,1.04
